Assay results: the supplement of paper PMC3334620
In all, about 33,000 sequences were measured (“E-score (-0.5 to 0.5)”: median about -0.04, highest 2% from about 0.36 on). The sample as a whole holds a higher share of the highest values than the screen did.

These sequences were tested against T1, Hmlalpha2 (UniProt P0CY09) (assay: PBM E-score (8-mer binding enrichment) (E-score (-0.5 to 0.5)); higher = stronger / more preferred TF binding). Conditions: protein concentration: 200 nM; construct: GST-full length.
T1 sequence: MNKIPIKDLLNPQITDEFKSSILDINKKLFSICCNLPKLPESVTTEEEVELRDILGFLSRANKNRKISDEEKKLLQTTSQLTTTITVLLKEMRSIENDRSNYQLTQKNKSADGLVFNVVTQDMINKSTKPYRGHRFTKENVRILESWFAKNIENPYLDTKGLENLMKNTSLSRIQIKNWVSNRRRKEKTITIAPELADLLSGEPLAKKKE
Procedure: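 Universal 'all 10-mer' protein binding microarrays (Agilent AMADID 015681) probed with GST-tagged S. cerevisiae TFs (full-length or DBD) made by in vitro transcription/translation (PURExpress), about 100-200 nM. Bound TF was detected with fluorescent anti-GST. Each ungapped 8-mer (which stands for itself and its reverse complement) is scored by the PBM enrichment score (E-score), a modified Wilcoxon-Mann-Whitney statistic from -0.5 to +0.5, computed with the Universal PBM Analysis Suite. Scale: above 0.35 generally sequence-specific binding.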

Sequence	PBM E-score
GGCATGTA	0.439
CTTTCATA	0.162
GCCAAACA	-0.107
CTACACCA	0.165
GTTACATA	0.421
GTAAAAAA	0.286
CACGTGTC	0.25
ATGTAATA	0.48
AACACGCT	0.387
CAAGGTCC	-0.193
ATACGTAT	0.308
TTACGCAA	0.391
CGCTGAGA	-0.139
GTCTCCAC	-0.178
CCATAGCA	-0.145
ACGTTAAT	0.304
GTTCAACA	0.367
GGTGTAAC	0.288
AACAACAA	0.306
AATCATGA	0.0793
CTCACACC	-0.254
ACTTTGGA	0.136
CGACGTTA	0.231
AGGGGCCG	-0.365
GCTTACAC	0.362

Sequence	PBM E-score
AGCCCTAA	0.00565
ATGTTTAC	0.433
CATGTGAA	0.318
CCGTATAC	0.0388
AGATGGAT	-0.265
AGTAATAC	0.211
TGTACACA	0.418
TATCACGA	0.00013
ACATACCA	0.227
ACACGCCT	0.374
AGTTATAA	0.172
ACCCGACC	-0.145
CTCTACGC	0.0772
TGATCAAA	-0.137
ACACGCCA	0.311
TCACCGAA	0.0184
ACGTAAGA	0.29
CAAGTACA	0.266
GACATGGC	0.224
GGTGTGTA	0.423
AACACATC	0.291
AGAACCAT	0.116
TAGCAGCA	-0.0647
AGAGCCGA	-0.106
CTTACATA	0.426

Sequence	PBM E-score
ACGTTGCG	0.0728
ATTACGTA	0.431
ACTTAGGA	-0.0292
AAGAGTAC	0.0432
AAACGTGG	-0.0689
ACTCGGGG	-0.134
CACATGAA	0.237
ACACATCA	0.183
AATCTGTA	0.186
GGGGTGTA	0.0612
GTAATACA	0.397
CGGAGAAG	-0.358
GCACGCTA	-0.192
GGCCACCC	-0.351
ACCTATGC	-0.0222
AAACGCTC	-0.144
GATCTAAC	0.0316
ACGTGTAT	0.402
GAAGTCTC	-0.247
CTGAGGGC	-0.3
GGCTCTTA	-0.184
GGTCGACC	-0.0813
AAATATTA	0.317
AGTTGAAA	0.0609
CTGTTATC	-0.00298

Sequence	PBM E-score
ACACGTTG	0.35
AAGTTGCA	0.109
AAGCGGGG	-0.0783
ATGTTTCC	0.0968
GTGTCAAC	0.305
AACGTGTA	0.455
ATTCCTGA	-0.0807
AGTAACAT	0.295
ATTGCCAA	-0.206
ACCCTGCA	0.0038
ATTTTTAA	0.237
AACTGTTG	-0.104
AAGAACTG	-0.178
GCCACGAC	-0.0179
CTGCACAC	0.0406
TTACGTAA	0.426
ACTGTAAG	0.0573
CGATGTAA	0.417
AATCGTAC	0.102
GCATGACC	-0.191
ACACGCGA	0.378
CATATGTA	0.356
TGATTACA	0.445
ATACGGTG	-0.0688
GTTGCGTA	0.378

Sequence	PBM E-score
CTATGGAC	-0.125
ACACGCGC	0.304
ACATATAT	0.27
CCGTGTCC	0.0408
AATACGCA	0.385
CTGCAAAG	-0.0914
GAAGGACC	-0.245
ATTGAGAA	0.142
CGAGCATA	-0.325
AACAACGG	0.138
ACCGTAGT	-0.225
ATACACAT	0.399
CCCGACAG	-0.191
ATTATGTA	0.415
ACTTGTAG	0.0979
AGTTTGCG	-0.0236
CATGCGAC	0.0966
CGATTACC	-0.0336
CATTACCC	-0.00064
CCCTTATC	-0.0289
GTAATAGA	0.257
CACACATA	0.214
ATCGCGTG	0.192
TCACGACA	0.116
AACACGGG	0.387

Sequence	PBM E-score
AGATCCTA	-0.165
ACGTGTCA	0.392
AAAGCGAG	0.107
CTGTTTTC	0.036
CGCCACAG	-0.0887
GTGGGCGA	-0.04
ATGTATTC	0.443
TCAGAAGA	-0.267
ACATGACT	0.307
AGTTGTAA	0.248
CAATGTAA	0.435
ATGTTATA	0.418
ACTGTTAA	0.208
ACATTACA	0.449
AGGGTGTA	0.186
GACTTGGC	-0.347
ACGTGTAC	0.382
ATTAATGA	0.0848
CGGTGTCA	-0.0723
GATATGTA	0.345
CCCTTTAC	0.134
ACATGCCA	0.397
AGGGCCAG	-0.22
CGCTTGCA	-0.0244
AGCCATCG	-0.171

Sequence	PBM E-score
CGCAATGA	0.0708
ATGTTTAA	0.387
CGATGTAG	0.106
CATCAACC	0.0266
CTGTAATC	0.243
CACACGTG	0.289
TAAGCAGA	0.00375
CGGGGCGC	-0.244
ATTGAGCA	0.0182
ACGTGTGG	0.136
GTTTAATA	0.218
GGTATGGA	-0.18
GGGATGTA	0.328
ACCTGCAG	-0.0825
AGCCTAAG	-0.223
AGAACGAC	-0.0288
CAACATGA	0.449
AGTAGATG	0.136
TAAACATA	0.416
AGCATAGG	-0.178
GAATACAC	0.451
ATGGGACG	-0.19
CCGTTGTC	0.0589
CGTCGAAC	0.0323
AATCGTGC	0.151

Sequence	PBM E-score
AATACAGA	0.204
ACACCCAT	-0.0488
GTACGACA	0.196
CCAGTGAC	-0.125
AGTGTTAA	0.374
CATGTCGA	0.386
ATGTTGTA	0.406
CCCGATAC	-0.0785
AATCTCCA	0.042
CTCTAGAG	-0.148
CATGTGGA	0.144
AAGTAGTC	0.0858
CGGCCTAG	-0.322
CTTGACTC	-0.216
TGTGGGAA	0.00853
CTTTACTA	0.252
CTTTTATA	0.0262
CATTACAC	0.474
TAGCTCAA	-0.0444
GATTCCAA	-0.0677
GCTACACA	0.323
CTCGAGTC	-0.178
ATAAACAC	0.365
GACACGTA	0.293
ATGTTTGC	0.166

Sequence	PBM E-score
ACGGCCCC	-0.437
TCTTGTCA	0.219
ATTACAGG	0.352
AAATGTAC	0.236
CACATAAG	0.117
TATAACGA	0.176
GCATTGAC	0.0683
ACATGCTA	0.379
AGCCCTCC	-0.312
ATGACACA	0.302
ACCATGTA	0.467
TGTAAAAA	0.444
ACGAGGGA	-0.0452
CATGTTTA	0.437
ATATGCCC	-0.274
GAACACGA	0.287
CTACACTC	0.145
ATCCCTAG	-0.00744
ATACATAT	0.393
ACGTAAAG	0.372
ACCAATTA	0.195
ATGTTTAG	0.33
GCGACCAA	-0.0947
AAACTGGG	-0.278
TATGTCAA	0.426

Sequence	PBM E-score
GCAAGCTA	0.0155
GCTTAACA	0.378
ATTAACGG	-0.00314
ACAGTCTG	-0.159
GATAAGTA	0.0843
GGTTGTAA	0.342
AGCAAACG	-0.0759
CACTCGCA	0.0187
ACGCCCGG	-0.193
CAATGTAG	0.172
AGTACTAA	0.173
ACCACGGT	-0.134
CTCCATCC	-0.1
AGCTCCCA	-0.128
GCTCCAGA	-0.207
GAAAGTTC	-0.218
GTTTGACA	0.303
ATGACTCG	-0.0578
ATTTTTAC	0.368
CCTACAAA	0.0287
CAACACGG	0.386
AGTATGTG	0.115
CACCATGC	-0.0851
ACACGCGT	0.43
CTACATAG	0.406

Sequence	PBM E-score
GCATGTCC	-0.0024
CTACACAG	0.421
ACAACATG	0.451
CAGCAGCG	0.0849
ACTTTGCC	-0.0921
AAGTACAT	0.383
ACACGTTC	0.303
CTATTGCA	0.117
GGTAAGAA	-0.0659
GTAAACAC	0.416
ATCAAGTA	0.217
AATCGTGA	-0.00694
TACGCTGA	0.122
AATATGCT	0.0361
ACCTACTA	0.081
GGCCAGCC	-0.192
AGGCACGC	-0.188
CACACGTA	0.271
CACGTGTA	0.444
ACATGACA	0.412
TATTGTAA	0.318
CGCGTAAG	0.369
CTGCGAAA	0.0491
CCGTGTAG	0.452
AATACAAT	0.249

Sequence	PBM E-score
AGCATGAT	0.0873
CTTTACAA	0.38
CGGGAGCC	-0.33
CTACACCC	0.0904
GACATGGA	0.263
ATCTCGGA	-0.115
AGCACGCA	0.0284
CTGTCCAA	-0.0758
ATGGTCGA	-0.0159
CTTAAAAC	0.201
AAAAAGGA	-0.00436
ACCATCGT	-0.151
CCGATCAA	-0.0314
ACCACGAG	-0.135
ATAATACC	0.0152
CGTGTAAG	0.467
GTGTTTTA	0.355
AATGTGTC	0.0899
AGCGTTGG	-0.0565
AAACGTGT	0.375
CACATAGG	0.0614
ATACTCCG	-0.0161
CCATGTAC	0.398
AGTAGTCA	-0.00856
TAGTGTCA	0.0999

Sequence	PBM E-score
CCGGCAGC	-0.36
GCATGAAC	0.104
CCCGTGGA	-0.176
TAACACCA	0.314
ATGTTAGA	0.358
CTGTCAAC	0.198
CTCTGCCC	-0.109
AATACATG	0.482
GGGCAGAA	0.0375
GATGTTTA	0.223
AGAGGTGA	-0.0117
TTCATGAA	-0.00198
ACGCAAAC	0.125
TCATACAA	0.0397
GCAACACA	0.167
ACAACTAC	0.225
AATGTAAG	0.294
CTTACAAG	0.312
ATTGCGTA	0.296
AACATACA	0.368
ACCAAAGG	-0.219
ACACCCAG	0.0143
GGAAAGTA	-0.136
CGGGCAAC	-0.261
ACATGCTC	0.388

Sequence	PBM E-score
CGCGTAGA	0.359
GATGTGCA	-0.091
AGAATGGG	-0.307
ACCCCCGA	-0.0909
ACAACATC	0.263
ATTAACGA	0.317
ATTATGTG	0.17
ACACGAAG	0.358
GGGTTCGA	-0.248
CGGTGGAC	-0.136
ATATGTAG	0.3
CGTAAGAA	0.106
CTTACAAC	0.301
ATCGCGGA	-0.302
AATTAACA	0.425
CCAAGCAG	-0.127
CGTGTCGC	0.214
AGACTCGA	-0.211
ACCCCTAT	-0.208
GACGCTCA	-0.111
ATTACAGA	0.333
CGTTGAAA	0.0902
ATAGGCAC	-0.216
ACACATGG	0.21
